Compound activity (PubChem)
mHTT-CaM PPI inh = disrupts binding of mutant huntingtin to calmodulin; P42858; actives 3.6% (n = 190,000); AID 1671202; AlphaScreen His-mHTT/GST-CaM binding, luminescence; inhibition, % at 15 µM;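 also: 0% = both proteins with DMSO and 100% = one protein alone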
Pf apPOL block = Pf-apPOL DNA polymerase inhibition; Recombinant Pf-apPOL, molecular beacon fluorescence, 1.5 h; inhibition, % at 10 µM; actives 0.25% (n = 210,000); AID 1794808
* marks the source's active call; other numbers are inactive results; i = inactive; · = no result shown; + = active, no number; ! = not confirmed by another sample. Only some compounds are listed: those with a hit (about 3.6% of all), similar ones and a draw of the others. Rule as the data show it: active = inhibition above about 50%; inactive = the rest.

SMILES	mHTT-CaM PPI inh	Pf apPOL block
Cc1cccc(CN2CCN(C3CCN(C(=O)Nc4ccccc4Cl)CC3)C2=O)c1	15	-3
Cc1occc1C(=O)N/N=C/c1ccco1	i	·
O=C1Nc2ccc(F)cc2/C1=C/c1ccc(F)cc1	17	0
COc1ccc([C@@H]2C[C@H](c3ccccc3)Oc3cc4c(cc32)OCO4)cc1	60*!	0
CC(C)(C)C(=O)Nc1c2c(nn1-c1ccc([N+](=O)[O-])cc1)CS(=O)(=O)C2	2	2
COc1cccc(NC(=O)N2CCC3(CC2)Nc2cc(F)ccc2-n2cccc23)c1	47	-6
CCN(CC)CC(O)Cn1c(C)c(C)c2ccccc21 (stereo not given)	5	-2
O=C(CCN1C(=O)C2C3C=CC(C3)C2C1=O)Nc1ccc(Cl)c(C(F)(F)F)c1 (stereo not given)	1	-4
CC(=O)Nc1ccc(N=Cc2cc(C)cc(I)c2O)cc1	65*	-7
Cc1cc(C)c(-c2nnc(NC(=O)c3ccccc3[N+](=O)[O-])s2)c(C)c1	0	-1
O=C(Nc1nc2ccccc2s1)C1CC(=O)N(CCc2c[nH]c3ccc(Cl)cc23)C1 (stereo not given)	100*	-2
O=C1c2ccccc2-c2onc3ccc(Nc4ccccc4)c1c23	43	1
O=[N+]([O-])c1cccc(CNc2cccc(F)c2)c1	0	11
Cc1ccc2c(c1)/C(=C/c1nc3ccccc3c(=O)n1-c1ccccc1[N+](=O)[O-])C(=O)N2	86*	2
CCCCNC(=O)CN1C(=O)/C(=C/c2ccc(C(F)(F)F)cc2)Sc2ccccc21	-6	2
CN(C)c1ccc(Nc2nc(-c3ccccn3)cs2)cc1	100*	-17
CCN(CC)c1ccc(CNC(=O)c2ccc3[nH]c4c(c3c2)CN(C(C)=O)CC4)cc1	69*	0
Cc1ccc(C)c(NC(=O)C2CC(=O)N(CCc3c[nH]c4ccc(F)cc34)C2)c1 (stereo not given)	22	0
COCCn1cc2c3c(cccc31)CN(C(=O)Cc1cccc(OC)c1)CC2	46	-6
CC(=O)Nc1c2c(nn1-c1cccc(C)c1C)CSC2	41	-9
CC(C)C(=O)N1CCc2c(nc3cc(-c4ccccc4Cl)[nH]n3c2=O)C1	12	-1
N#CC1=C(N)OC2=C(C(=O)CC(c3ccccc3)C2)C1C1CCCCC1 (stereo not given)	60*!	51*!
COc1ccc(Cl)cc1NC(=O)c1cn(C)c(=O)c2ccccc12	-6	4
COc1ccc(NC(=O)c2cc3c(s2)CN(C2CC2)C3)cc1OC	0	-3
CC(C)n1c(=O)c(-c2ccc(C(=O)Nc3ccc(F)cc3)cc2)nc2cccnc21	3	-4
SMILES	mHTT-CaM PPI inh	Pf apPOL block
Cc1cccc(OCC(=O)N2CCc3c(c(-c4nc(-c5ccc(F)cc5)no4)nn3C)C2)c1	-2	-7
C=CCc1c(C)c(C#N)c2nc3ccccc3n2c1NCCCN(CC)CC	-6	-74
COc1ccc(CCN2COc3ccc4c5c(oc4c3C2)C(=O)c2ccccc2C5=O)cc1OC	44	-3
COc1ccc(-c2cc(C(F)(F)F)n3ncc(C(=O)N4CCCC4)c3n2)cc1	-6	-7
CCC(=O)NCc1csc(C2CCN(C(=O)Cc3ccc(F)cc3)CC2)n1	-7	-2
Cc1cc(F)ccc1NC(=O)Cn1cc2c(n1)CCCCC2	-8	1
Cc1cc(NC(=O)c2ccccc2Cl)ccc1I	-29	-11
O=C1/C(=C/C=C/c2ccco2)CC/C1=C\C=C\c1ccco1	84*	1
CC12CCC(C(=O)Nc3ccc(F)cc3)(C(=O)C1=O)C2(C)C (stereo not given)	1	-6
Cc1cc(Cl)ccc1NC(=O)c1cc2n(n1)CCCN(Cc1cccc(F)c1)C2=O	0	0
COc1cc(C(C[N+](=O)[O-])c2c(C)[nH]c3ccccc23)ccc1O (stereo not given)	61*	1
CC(=O)c1cccc(C(=O)N2CCC3(CC2)NC(=O)N(Cc2cc(C)ccc2C)C3=O)c1	28	-1
CC1CCc2cc(F)cc3c(O)c(C(=O)Nc4ncccc4O)c(=O)n1c23 (stereo not given)	22	-85
COCOCCn1cc(CN2CCS(=O)(=O)N(Cc3ccc(-c4cccc(N(C)C)c4)cc3)C(C(C)C)C2=O)nn1 (stereo not given)	57*	-3
Nc1ccc2nc(CCc3nc4ccc(N)cc4[nH]3)[nH]c2c1	35	-3
COc1ccc(Cl)cc1C(=O)Nc1nc2ccc(S(C)(=O)=O)cc2s1	1	1
O=C1c2ccccc2C(=O)c2c1oc1c3c(ccc21)OCN(C1CCCCC1)C3	84*	27
CCCCCCN1C[C@@H](O)[C@H](n2cc(C3CC3)nn2)C[C@@H]1c1ccccc1	30	-2
O=C1Nc2ccc(Br)cc2/C1=C/C1CC=CCC1 (stereo not given)	51*	4
CCn1ccc2oc(C)c(C(=O)N3CCN(C4CCCCC4)CC3)c2c1=O	18	1
CC(C)c1nn(-c2ccc(Cl)c(Cl)c2)c(C(C)C)c1C(=O)N1CCOCC1	67*	-2
COc1cccc(CNC(=O)N2CC3CCCN3c3ccccc32)c1 (stereo not given)	66*	0
CCOC(=O)c1cnc2nc(C)ccc2c1Nc1cccc(Cl)c1	63*	-13
COc1ccc(C(=O)N2CCCCCC2)cc1OC	-29	-12
CCCCN(C)C(=O)C1CCN(c2cnn(C)c(=O)c2)CC1	-8	-6
SMILES	mHTT-CaM PPI inh	Pf apPOL block
O=c1[nH]c2ccccc2c(=O)n1Cc1ccccc1	-4	-7
Cc1sc2ccn(Cc3ccc(F)cc3)c(=O)c2c1C(=O)N1CCCC(C)C1 (stereo not given)	66*	1
Cc1cc(C)nc(NS(=O)(=O)c2ccc(NC(=O)C3C(C=C(Cl)Cl)C3(C)C)cc2)n1 (stereo not given)	67*	-5
Cc1oc(C)c2c(=O)cc(-c3ccc4c(c3)OCO4)cc(O)c12	53*	6
Cc1cccc(NC(c2cccc([N+](=O)[O-])c2)c2ccc3ccc(C)nc3c2O)n1 (stereo not given)	70*	-10
O=C1C(Nc2cccc(I)c2)=C(N2CCCC2)C(=O)c2ccccc21	99*	27
Cc1ccc(S(=O)(=O)N2CCC(=O)N([C@H](COCc3ccc(Cl)cc3Cl)Cc3ccccc3)CC2)cc1	-10	-4
Cn1nc(-c2nc(C3CC3)no2)c2c1CCN(C(=O)c1c(F)cccc1Cl)C2	-3	0
O=C(c1cc2ccccc2[nH]1)N1CCC(CCOc2ccccc2)CC1	-4	1
COc1ccc(N2COc3ccc(OC)cc3C2)cc1	53*	-2
O=C1C2C3c4ccccc4C(c4ccccc43)C2C(=O)N1c1cc(Cl)ccn1 (stereo not given)	5	2
